# Legend:
# [1] = target: T1, Dual specificity mitogen-activated protein kinase kinase 6 (Homo sapiens) (UniProt P52564); settings: at 1 µM
# T1 sequence (whole entry): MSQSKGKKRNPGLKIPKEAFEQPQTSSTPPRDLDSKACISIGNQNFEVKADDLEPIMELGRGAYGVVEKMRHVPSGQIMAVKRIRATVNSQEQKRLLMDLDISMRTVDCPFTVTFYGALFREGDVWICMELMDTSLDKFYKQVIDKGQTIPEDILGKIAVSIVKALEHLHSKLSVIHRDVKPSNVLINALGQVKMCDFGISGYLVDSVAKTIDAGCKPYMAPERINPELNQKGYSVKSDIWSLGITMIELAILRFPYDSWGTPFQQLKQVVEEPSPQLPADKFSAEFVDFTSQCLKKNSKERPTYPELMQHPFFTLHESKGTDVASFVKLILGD
# [2] = target: T1, Dual specificity mitogen-activated protein kinase kinase 6 (Homo sapiens); settings: at 10 µM
# [3] = target: T2, Dual specificity mitogen-activated protein kinase kinase 7 (Homo sapiens) (UniProt O14733); settings: at 1 µM
# T2 sequence (whole entry): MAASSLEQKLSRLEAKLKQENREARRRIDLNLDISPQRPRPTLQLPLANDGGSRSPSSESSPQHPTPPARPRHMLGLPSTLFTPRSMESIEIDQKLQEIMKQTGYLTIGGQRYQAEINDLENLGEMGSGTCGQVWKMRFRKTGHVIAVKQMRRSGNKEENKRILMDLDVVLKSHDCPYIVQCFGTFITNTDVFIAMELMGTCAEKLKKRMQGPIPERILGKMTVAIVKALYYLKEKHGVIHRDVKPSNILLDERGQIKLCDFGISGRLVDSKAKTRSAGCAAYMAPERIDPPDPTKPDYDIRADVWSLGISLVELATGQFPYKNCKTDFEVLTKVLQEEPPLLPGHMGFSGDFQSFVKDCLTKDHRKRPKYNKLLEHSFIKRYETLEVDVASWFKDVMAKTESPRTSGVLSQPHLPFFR
# [4] = target: T2, Dual specificity mitogen-activated protein kinase kinase 7 (Homo sapiens); settings: at 10 µM
# [5] = target: Myosin light chain kinase, smooth muscle (Homo sapiens) (UniProt Q15746); settings: at 1 µM
# [6] = target: Myosin light chain kinase, smooth muscle (Homo sapiens) (UniProt Q15746); settings: at 10 µM
# [7] = target: Mitogen-activated protein kinase kinase kinase 9 (Homo sapiens) (UniProt P80192); settings: at 1 µM
# Mitogen-activated protein kinase kinase kinase 9 (Homo sapiens), sequence (P80192 whole entry, looked up): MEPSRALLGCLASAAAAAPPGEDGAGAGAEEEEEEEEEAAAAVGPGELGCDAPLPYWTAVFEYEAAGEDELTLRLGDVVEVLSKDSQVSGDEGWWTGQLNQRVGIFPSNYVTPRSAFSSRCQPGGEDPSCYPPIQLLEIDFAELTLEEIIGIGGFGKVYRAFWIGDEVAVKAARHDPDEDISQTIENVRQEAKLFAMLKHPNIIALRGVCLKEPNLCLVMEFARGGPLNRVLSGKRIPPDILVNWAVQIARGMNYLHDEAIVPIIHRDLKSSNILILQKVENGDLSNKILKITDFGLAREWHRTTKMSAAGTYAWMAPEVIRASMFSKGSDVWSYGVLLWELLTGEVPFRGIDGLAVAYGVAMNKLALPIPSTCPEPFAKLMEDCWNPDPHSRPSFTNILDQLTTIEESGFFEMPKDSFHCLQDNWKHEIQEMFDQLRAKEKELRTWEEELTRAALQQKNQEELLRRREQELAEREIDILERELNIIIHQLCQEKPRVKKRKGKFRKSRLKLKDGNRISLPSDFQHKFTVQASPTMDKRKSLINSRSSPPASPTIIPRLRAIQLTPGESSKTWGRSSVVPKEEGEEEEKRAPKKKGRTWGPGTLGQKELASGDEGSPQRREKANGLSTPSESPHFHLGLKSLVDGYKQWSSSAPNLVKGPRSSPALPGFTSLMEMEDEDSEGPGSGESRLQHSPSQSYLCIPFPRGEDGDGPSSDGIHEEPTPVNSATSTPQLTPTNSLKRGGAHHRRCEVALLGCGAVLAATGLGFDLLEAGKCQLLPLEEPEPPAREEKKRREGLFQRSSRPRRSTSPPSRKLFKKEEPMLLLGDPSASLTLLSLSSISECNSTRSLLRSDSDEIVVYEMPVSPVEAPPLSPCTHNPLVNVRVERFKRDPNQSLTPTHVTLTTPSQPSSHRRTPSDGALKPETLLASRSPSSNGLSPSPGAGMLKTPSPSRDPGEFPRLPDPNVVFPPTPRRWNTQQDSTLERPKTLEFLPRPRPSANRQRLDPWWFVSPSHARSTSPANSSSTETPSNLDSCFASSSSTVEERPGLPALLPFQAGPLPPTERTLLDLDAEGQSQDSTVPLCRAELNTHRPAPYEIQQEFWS
# [8] = target: Mitogen-activated protein kinase kinase kinase 9 (Homo sapiens) (UniProt P80192); settings: at 10 µM
# [9] = target: Ribosomal protein S6 kinase alpha-4 (Homo sapiens) (UniProt O75676); settings: at 1 µM
# Ribosomal protein S6 kinase alpha-4 (Homo sapiens), sequence (O75676 whole entry, looked up): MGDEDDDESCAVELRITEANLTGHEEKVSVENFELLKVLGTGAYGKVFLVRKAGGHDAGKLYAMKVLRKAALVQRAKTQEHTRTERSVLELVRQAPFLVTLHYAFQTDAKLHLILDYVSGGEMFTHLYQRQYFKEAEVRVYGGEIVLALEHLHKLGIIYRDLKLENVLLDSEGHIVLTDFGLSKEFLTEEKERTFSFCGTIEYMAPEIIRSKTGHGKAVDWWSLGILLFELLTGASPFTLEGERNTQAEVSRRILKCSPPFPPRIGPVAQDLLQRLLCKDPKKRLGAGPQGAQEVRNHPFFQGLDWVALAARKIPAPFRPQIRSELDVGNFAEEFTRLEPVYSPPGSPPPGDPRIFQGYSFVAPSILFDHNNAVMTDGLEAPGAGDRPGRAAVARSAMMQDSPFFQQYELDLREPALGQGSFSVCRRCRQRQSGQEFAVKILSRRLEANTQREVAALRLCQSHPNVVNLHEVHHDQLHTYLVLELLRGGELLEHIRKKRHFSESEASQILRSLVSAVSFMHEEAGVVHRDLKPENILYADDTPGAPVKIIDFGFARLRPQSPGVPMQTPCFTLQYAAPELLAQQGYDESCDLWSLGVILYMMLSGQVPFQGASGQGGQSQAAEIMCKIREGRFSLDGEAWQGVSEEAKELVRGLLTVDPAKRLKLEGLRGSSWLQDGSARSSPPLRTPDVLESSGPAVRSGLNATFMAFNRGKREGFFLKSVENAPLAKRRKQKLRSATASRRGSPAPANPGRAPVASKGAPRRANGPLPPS
# [10] = target: Ribosomal protein S6 kinase alpha-4 (Homo sapiens) (UniProt O75676); settings: at 10 µM
# [11] = target: SRSF protein kinase 3 (Homo sapiens) (UniProt Q9UPE1); settings: at 1 µM
# SRSF protein kinase 3 (Homo sapiens), sequence (Q9UPE1 whole entry): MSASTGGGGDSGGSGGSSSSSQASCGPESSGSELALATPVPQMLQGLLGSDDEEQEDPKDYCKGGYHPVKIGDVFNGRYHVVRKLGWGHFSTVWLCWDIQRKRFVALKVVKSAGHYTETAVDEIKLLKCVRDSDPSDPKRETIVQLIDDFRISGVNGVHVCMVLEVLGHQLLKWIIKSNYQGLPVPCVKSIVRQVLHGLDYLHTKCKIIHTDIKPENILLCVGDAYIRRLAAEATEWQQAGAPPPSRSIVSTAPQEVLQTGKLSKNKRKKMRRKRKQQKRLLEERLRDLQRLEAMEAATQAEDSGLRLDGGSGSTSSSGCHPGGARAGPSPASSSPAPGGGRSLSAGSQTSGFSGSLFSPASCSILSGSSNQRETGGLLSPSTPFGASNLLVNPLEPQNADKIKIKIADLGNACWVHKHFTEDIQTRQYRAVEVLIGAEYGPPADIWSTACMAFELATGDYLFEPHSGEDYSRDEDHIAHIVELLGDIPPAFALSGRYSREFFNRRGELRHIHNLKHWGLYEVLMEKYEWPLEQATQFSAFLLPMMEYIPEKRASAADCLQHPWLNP
# [12] = target: T3, Serine/threonine-protein kinase 4 (Homo sapiens) (UniProt Q13043); settings: at 1 µM
# T3 sequence (whole entry): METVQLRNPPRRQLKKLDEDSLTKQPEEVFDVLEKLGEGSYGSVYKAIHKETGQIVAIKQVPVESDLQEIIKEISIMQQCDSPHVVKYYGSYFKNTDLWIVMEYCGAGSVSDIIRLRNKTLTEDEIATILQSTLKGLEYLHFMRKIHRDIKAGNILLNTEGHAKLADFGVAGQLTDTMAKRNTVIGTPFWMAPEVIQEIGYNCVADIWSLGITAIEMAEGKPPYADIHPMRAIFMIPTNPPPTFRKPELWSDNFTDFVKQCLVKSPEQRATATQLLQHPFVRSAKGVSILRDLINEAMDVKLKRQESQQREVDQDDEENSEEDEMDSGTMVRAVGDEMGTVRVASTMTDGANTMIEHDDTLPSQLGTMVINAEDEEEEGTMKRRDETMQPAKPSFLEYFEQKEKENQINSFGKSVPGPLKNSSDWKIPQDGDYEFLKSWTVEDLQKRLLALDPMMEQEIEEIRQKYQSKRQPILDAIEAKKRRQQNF
# [13] = target: T3, Serine/threonine-protein kinase 4 (Homo sapiens); settings: at 10 µM
# [14] = target: Serine/threonine-protein kinase MRCK alpha (Homo sapiens) (UniProt Q5VT25); settings: at 1 µM
# [15] = target: Serine/threonine-protein kinase MRCK alpha (Homo sapiens) (UniProt Q5VT25); settings: at 10 µM
# [16] = target: Serine/threonine-protein kinase MRCK beta (Homo sapiens) (UniProt Q9Y5S2); settings: at 1 µM
# Serine/threonine-protein kinase MRCK beta (Homo sapiens), sequence (Q9Y5S2 whole entry): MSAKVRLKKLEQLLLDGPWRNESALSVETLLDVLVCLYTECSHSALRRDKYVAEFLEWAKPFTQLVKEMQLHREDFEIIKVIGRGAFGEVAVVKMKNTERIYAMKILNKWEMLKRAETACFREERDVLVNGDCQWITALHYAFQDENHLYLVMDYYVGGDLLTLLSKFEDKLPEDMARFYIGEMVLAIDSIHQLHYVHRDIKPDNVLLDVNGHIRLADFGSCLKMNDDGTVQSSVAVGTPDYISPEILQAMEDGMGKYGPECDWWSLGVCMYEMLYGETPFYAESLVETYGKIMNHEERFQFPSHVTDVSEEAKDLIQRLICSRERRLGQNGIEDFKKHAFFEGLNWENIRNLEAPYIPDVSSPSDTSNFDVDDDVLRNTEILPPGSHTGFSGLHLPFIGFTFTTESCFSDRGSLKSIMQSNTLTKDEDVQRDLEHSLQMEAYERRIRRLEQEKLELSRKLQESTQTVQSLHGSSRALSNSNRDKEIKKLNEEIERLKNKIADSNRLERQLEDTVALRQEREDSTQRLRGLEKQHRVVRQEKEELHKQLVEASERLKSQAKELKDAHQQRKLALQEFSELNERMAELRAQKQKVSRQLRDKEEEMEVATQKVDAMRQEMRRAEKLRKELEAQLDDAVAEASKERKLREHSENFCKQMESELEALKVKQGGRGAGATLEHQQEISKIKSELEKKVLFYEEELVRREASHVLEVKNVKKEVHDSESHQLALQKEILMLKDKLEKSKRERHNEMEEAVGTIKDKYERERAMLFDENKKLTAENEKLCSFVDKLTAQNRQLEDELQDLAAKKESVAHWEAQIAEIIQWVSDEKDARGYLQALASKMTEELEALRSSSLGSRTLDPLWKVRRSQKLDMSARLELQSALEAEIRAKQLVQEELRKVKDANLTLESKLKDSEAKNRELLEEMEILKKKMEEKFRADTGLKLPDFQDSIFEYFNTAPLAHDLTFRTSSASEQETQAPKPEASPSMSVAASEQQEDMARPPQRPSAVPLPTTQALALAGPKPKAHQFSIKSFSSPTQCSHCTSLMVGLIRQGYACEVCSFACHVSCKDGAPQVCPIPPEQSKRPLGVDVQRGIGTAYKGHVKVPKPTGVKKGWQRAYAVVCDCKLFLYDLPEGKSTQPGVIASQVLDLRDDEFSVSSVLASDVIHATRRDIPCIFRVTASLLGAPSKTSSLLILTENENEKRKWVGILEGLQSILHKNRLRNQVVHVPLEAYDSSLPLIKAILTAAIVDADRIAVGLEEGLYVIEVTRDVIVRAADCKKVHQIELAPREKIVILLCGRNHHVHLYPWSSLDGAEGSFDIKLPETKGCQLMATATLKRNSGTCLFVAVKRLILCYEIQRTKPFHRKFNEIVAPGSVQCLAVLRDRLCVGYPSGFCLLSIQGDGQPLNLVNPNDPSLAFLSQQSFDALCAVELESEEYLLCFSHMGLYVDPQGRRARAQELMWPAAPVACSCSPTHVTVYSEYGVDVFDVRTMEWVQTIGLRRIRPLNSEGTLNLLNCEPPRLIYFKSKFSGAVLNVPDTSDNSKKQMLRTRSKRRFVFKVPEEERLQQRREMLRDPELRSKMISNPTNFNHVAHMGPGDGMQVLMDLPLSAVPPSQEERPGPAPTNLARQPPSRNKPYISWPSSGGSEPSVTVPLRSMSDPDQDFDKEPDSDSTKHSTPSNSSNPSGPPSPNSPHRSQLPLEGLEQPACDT
# [17] = target: Serine/threonine-protein kinase MRCK beta (Homo sapiens) (UniProt Q9Y5S2); settings: at 10 µM
# [18] = target: Ribosomal protein S6 kinase alpha-5 (Homo sapiens) (UniProt O75582); settings: at 1 µM
# Ribosomal protein S6 kinase alpha-5 (Homo sapiens), sequence (O75582 whole entry, looked up): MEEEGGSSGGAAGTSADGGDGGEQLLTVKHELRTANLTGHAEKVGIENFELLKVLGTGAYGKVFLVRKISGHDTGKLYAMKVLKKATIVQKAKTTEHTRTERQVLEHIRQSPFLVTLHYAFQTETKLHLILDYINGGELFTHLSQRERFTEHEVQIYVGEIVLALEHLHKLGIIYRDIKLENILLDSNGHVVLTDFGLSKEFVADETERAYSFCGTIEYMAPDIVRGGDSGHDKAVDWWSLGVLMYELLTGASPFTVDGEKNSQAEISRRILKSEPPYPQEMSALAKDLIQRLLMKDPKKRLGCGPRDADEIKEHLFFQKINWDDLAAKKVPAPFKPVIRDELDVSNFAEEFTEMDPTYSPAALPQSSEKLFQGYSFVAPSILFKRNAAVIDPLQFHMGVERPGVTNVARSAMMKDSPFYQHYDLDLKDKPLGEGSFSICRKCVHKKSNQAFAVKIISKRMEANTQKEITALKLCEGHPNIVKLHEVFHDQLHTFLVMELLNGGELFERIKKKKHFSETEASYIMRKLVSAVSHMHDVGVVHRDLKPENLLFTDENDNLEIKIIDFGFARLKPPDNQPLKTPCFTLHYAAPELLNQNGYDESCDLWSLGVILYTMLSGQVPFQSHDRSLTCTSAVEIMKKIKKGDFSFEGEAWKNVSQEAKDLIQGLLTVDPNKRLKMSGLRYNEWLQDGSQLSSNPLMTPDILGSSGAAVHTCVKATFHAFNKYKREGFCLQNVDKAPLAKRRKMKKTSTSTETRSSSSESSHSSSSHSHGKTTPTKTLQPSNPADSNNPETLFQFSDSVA
# [19] = target: Ribosomal protein S6 kinase alpha-5 (Homo sapiens) (UniProt O75582); settings: at 10 µM
# [20] = target: SRSF protein kinase 3 (Homo sapiens) (UniProt Q9UPE1); settings: at 10 µM
SMILES,residual activity [1] [%],residual activity [2] [%],residual activity [3] [%],residual activity [4] [%],residual activity [5] [%],residual activity [6] [%],residual activity [7] [%],residual activity [8] [%],residual activity [9] [%],residual activity [10] [%],residual activity [11] [%],residual activity [12] [%],residual activity [13] [%],residual activity [14] [%],residual activity [15] [%],residual activity [16] [%],residual activity [17] [%],residual activity [18] [%],residual activity [19] [%],residual activity [20] [%]
CC(C)(C)c1nc2c3ccc(F)cc3c3c(=O)[nH]ccc3c2[nH]1,39,41,69,35,2,4,9,21,36,44,79,8,10,–,–,–,–,–,–,–
O=C(CCCc1ccc(-c2ccccc2F)cc1)Nc1ccc(O)cc1,98,75,89,85,102,82,91,89,110,100,105,80,107,107,136,108,105,110,104,94
NCCNc1ncc(C(N)=O)c(Nc2cccc(C(F)(F)F)c2)n1,18,6,73,38,67,55,30,4,81,81,108,–,–,104,105,–,–,112,77,75
N#Cc1c(NC(=O)c2cccc3ccccc23)sc2c1CCCC2,93,85,88,82,–,83,96,95,–,99,–,–,–,–,–,100,–,–,–,–
Nc1nc(Nc2ccc(S(N)(=O)=O)cc2)nn1C(=O)c1c(F)cccc1F,–,–,104,–,78,22,16,1,–,–,75,25,2,–,–,–,–,–,–,33
Oc1cccc(-c2nc(N3CCOCC3)c3oc4ncccc4c3n2)c1,91,–,–,–,71,72,90,99,–,–,–,97,97,97,91,91,85,130,90,92
O=S(=O)(NCCNC/C=C/c1ccc(Br)cc1)c1cccc2cnccc12,–,69,–,–,–,63,–,74,9,2,–,–,–,–,–,–,66,19,3,–
CCOc1nc(NC(=O)Cc2cc(OC)ccc2OC)cc(N)c1C#N,–,62,11,4,–,78,–,–,–,–,–,80,–,–,–,–,–,–,–,–
Nc1ncnc2[nH]nc(Nc3ccc(F)cc3)c12,–,74,–,–,100,78,60,12,92,74,98,72,–,117,106,95,106,117,97,76
COc1ccc(-c2cnc3c(-c4ccsc4)cnn3c2)cc1,73,–,74,86,–,–,–,–,95,95,–,–,–,–,99,–,–,–,94,–
Nc1nccc(-c2c(-c3ccc(F)cc3)ncn2C2CCNCC2)n1,80,3,–,–,–,82,–,48,–,–,–,–,–,–,–,–,–,–,–,–
CCCC(=O)Oc1ccc2[nH]c(C(=O)c3cc4ccccc4[nH]3)cc2c1,99,–,104,81,90,97,80,88,94,99,–,94,103,102,102,92,79,–,103,88
COc1ccc2c(c1)c(C1=C(c3c[nH]c4ccccc34)C(=O)NC1=O)cn2CCCN(C)C,110,–,–,104,51,15,63,15,39,5,–,64,25,74,80,80,41,37,4,52
CC(C)c1nn(-c2c(Cl)cccc2Cl)c2nc(Cc3ccc(OCCO)cc3)[nH]c(=O)c12,–,90,84,77,105,99,86,48,94,84,87,80,68,106,102,97,83,128,91,76
CCOC(=O)c1c(C)[nH]c(/C=C2\C(=O)Nc3ccccc32)c1C,85,–,84,85,90,78,43,39,87,91,95,–,–,–,–,91,83,–,97,90
CN([C@@H](Cc1ccc(OS(=O)(=O)c2cccc3cnccc23)cc1)C(=O)N1CCN(c2ccccc2)CC1)S(=O)(=O)c1cccc2cnccc12,–,124,–,–,100,72,–,–,–,–,100,–,–,–,–,–,–,–,–,–
Cc1cc(C)c(/C=C2\C(=O)Nc3ccccc32)[nH]1,60,76,–,–,32,39,–,–,61,39,99,51,20,–,–,99,–,–,–,–
COc1cc2nccc(Oc3ccc(NC(=O)Nc4cc(C)on4)c(Cl)c3)c2cc1OC,49,21,–,–,66,61,–,61,–,–,–,–,56,–,102,–,–,107,80,–

SMILES,residual activity [1] [%],residual activity [2] [%],residual activity [3] [%],residual activity [4] [%],residual activity [5] [%],residual activity [6] [%],residual activity [7] [%],residual activity [8] [%],residual activity [9] [%],residual activity [10] [%],residual activity [11] [%],residual activity [12] [%],residual activity [13] [%],residual activity [14] [%],residual activity [15] [%],residual activity [16] [%],residual activity [17] [%],residual activity [18] [%],residual activity [19] [%],residual activity [20] [%]
NC(=O)c1cccc(-c2cc(Nc3ccc(OC(F)(F)F)cc3)ncn2)c1,144,95,–,–,88,–,95,87,–,–,–,–,–,–,145,–,–,–,–,–
CCCCc1c(-c2ccc(OC)cc2)[nH]c2nccnc12,128,80,–,–,104,83,16,19,–,–,102,71,40,–,88,103,–,111,117,87
COc1cc2ncnc(Nc3cccc(Cl)c3)c2cc1OC,47,26,–,–,64,28,76,21,–,–,104,–,74,107,111,102,104,103,102,22
CN(C)S(=O)(=O)c1ccc2c(c1)/C(=C/c1cc3c([nH]1)CCCC3)C(=O)N2,91,–,82,95,–,88,84,64,–,94,98,23,2,–,–,–,–,115,125,77
O=C(c1cc2cc(O)ccc2[nH]1)c1cc2cc(O)ccc2[nH]1,112,–,113,63,70,35,16,4,67,27,–,39,14,–,78,77,82,–,–,–
O=C(Nc1ccc(Cl)cc1)c1ccccc1NCc1ccncc1,–,–,–,–,–,–,99,–,–,101,–,–,–,–,–,–,–,–,–,–
O=C1NC(=O)C(c2cn(CCCn3ccnc3)c3ccccc23)=C1Nc1ccccc1,–,–,102,121,53,23,16,5,22,4,100,41,13,–,–,–,41,39,6,67
O=S(=O)(c1cccc2cnccc12)N1CCCNCC1,–,81,85,–,–,–,–,84,58,21,–,–,–,–,–,–,–,–,41,–
O=C1Nc2ccccc2/C1=C\c1c(Cl)[nH]c2ccccc12,–,–,–,77,–,11,–,62,–,59,–,51,63,–,–,–,–,100,71,–
COc1ccc(CNC(=O)Nc2ncc([N+](=O)[O-])s2)cc1,–,–,–,–,–,76,–,–,–,–,–,108,105,118,104,–,–,114,129,–
COc1cc2c(cc1OC)-c1n[nH]c(Nc3cccc(F)c3)c1C2,–,–,109,131,73,60,–,–,–,–,114,83,73,116,129,–,100,–,–,66
O=c1cc(N2CCOCC2)oc2c(-c3ccccc3)cccc12,72,–,–,76,–,–,–,–,–,–,–,–,–,–,–,–,65,–,–,–
CC(C)N(CCC(=O)c1ccc2ccccc2c1)Cc1ccccc1,–,–,–,38,81,83,86,–,–,–,–,87,84,–,–,82,77,126,123,85
Cn1sc(=O)n(Cc2ccccc2)c1=O,–,–,–,–,90,91,92,88,96,85,–,–,–,98,92,73,81,–,–,–
O=C1C(Cl)=C(N2C(=O)CCC2=O)C(=O)c2ccccc21,–,–,67,78,–,75,96,91,96,91,98,76,–,–,94,100,97,101,123,98
O=C1NC(=O)C(c2c[nH]c3ccccc23)=C1c1c[nH]c2ccccc12,–,–,126,117,61,15,43,8,49,6,–,41,7,–,–,–,–,73,19,35
CCCCc1c(-c2ccc(O)cc2)[nH]c2nccnc12,87,73,–,–,100,83,16,15,90,85,–,61,42,–,–,–,–,–,–,–
COc1ccc(Cl)cc1NC(=O)Nc1cc(C)nc2ccccc12,–,–,87,99,83,71,91,100,–,95,–,93,79,–,–,87,76,–,–,–

# — ChEMBL document CHEMBL2218924, “A broad activity screen in support of a chemogenomic map for kinase signalling research and drug discovery” (Biochem J, 2013)
